Screening data from PubChem.
AMA1-RON2 inh: AMA1-RON2 (P. falciparum) interaction inhibition; AlphaScreen AMA1-biotinylated RON2 peptide binding; Potency, µM (top dose mostly 58.2 µM), without a hit: at the top dose activity change, negative = inhibition, usual class: inhibitors; actives 0.2% (n = 360,000);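 note: 0% = vehicle wells and -100% = peptide control; nearly all actives have a fitted effect of over 45% in size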
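AMA1 (3D7) with his tag at 25 nM final met compounds first, then biotinylated RON2 peptide at 25 nM; detection used donor plus acceptor beads, 10 µg/mL apiece, read by AlphaScreen after 30 min at room temperature.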
SARS PLP yeast: SARS-CoV PLP inhibition in yeast; S. cerevisiae expressing SARS-CoV PLpro, growth rescue; Potency, µM (series often up to 32.9 µM), for the others: at the highest dose activity, positive = growth rescue, actives largely listed as activators; actives 0.19% (n = 330,000); calls by dose curve; note: 0% is about no effect; nearly all actives have a fitted effect of over 55% in size
NS1 function inh: blocks influenza NS1 protein function; actives 0.4% (n = 270,000); Potency, µM (doses to about 46.1 µM), without a hit: at the top dose activity, positive = more growth; calls by dose curve; note: actives are rising curves; nearly all actives have a fitted effect of over 50% in size
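OD600 was taken as the measure of yeast growth restored by compound in an NS1-expressing S. cerevisiae strain. Cells had been washed out of glucose medium and diluted 1:100 into galactose -URA medium, pH 6.0.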
HCV inhibitor: inhibitors of hepatitis C virus infection; Huh7.5.1 HCVcc-Cre infection, luciferase reporter, 44 h; Potency, µM (titrated, usually from 41.8 µM), for the others: top-dose activity change, negative = inhibition, actives largely listed as inhibitors; actives 3.4% (n = 340,000); AID 651820; note: % is set by controls: 0 for no effect and ±100 for the full control effect
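Cells seeded at 1,000/well and cultured 4 h, then compounds added followed by HCVcc-Cre virus (~0.5 moi). After 44 h further culture, luciferase substrate was added, plates held 15 min at room temperature, and luminescence read for 15 sec.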
Pf growth 96h: inhibits malaria parasite growth, 96 h; P. falciparum luciferase reporter growth, 96 h; Potency, µM (highest dose often 28.7 µM), for inactives: at the highest dose activity change, negative = inhibition, actives largely listed as inhibitors; actives 6.9% (n = 320,000); AID 504834; note: % is set by controls: 0 for no effect and ±100 for the full control effect
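Compounds incubated with erythrocytes infected by luciferase-expressing P. falciparum (2% hematocrit, 0.05% parasitemia final) for 96 hours, 37 C in 5% CO2. Growth inhibition scored as decreased luciferase luminescence.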
Pf growth 48h: P. falciparum growth inhibition at 48 hours (one generation); P. falciparum luciferase growth in erythrocytes, 48 h; AID 504832; Potency, µM (titrated, usually from 28.7 µM), for the others: at the highest dose activity change, negative = inhibition, most hits filed as inhibitors; actives 5.9% (n = 310,000); note: % is set by controls: 0 for no effect and ±100 for the full control effect
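Compounds are pin-transferred into medium, infected erythrocytes (2% hematocrit, 0.1% parasitemia final) are added, and plates sit one parasite generation at 37 C in 5% CO2. Detection reagent is then added and luminescence measured.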
* hit, by the source's call; u = inconclusive; x = not tested or not shown. In the library only some 12% were active in any assay of this set; here they are far more common. Unless noted, calls come from the whole dose curve; as a rule, active = well fitted curve in the direction sought with a large enough effect; inconclusive = small, poorly fitted or top-dose-only effect, or another doubt; inactive = no such curve, though single readings can be large; an effect the other way counts as inactive or inconclusive. Potency is the fitted concentration of half-maximal effect.

SMILES	AMA1-RON2 inh	SARS PLP yeast	NS1 function inh	HCV inhibitor	Pf growth 96h	Pf growth 48h
CCOC(=O)c1sc(NC(=O)c2cccc(S(=O)(=O)N(CC)CC)c2)cc1C	-7%	-6%	1%	u	2.1µM*	x
O=C(Nc1ccc([N+](=O)[O-])cc1)Nc1nc(-c2ccc(Cl)s2)cs1	0%	-16%	28%	u	u	1.9µM*
COCCN(C(=O)Nc1ccccc1)C(C)c1cccnc1 (centres undefined)	-7%	-2%	1%	8%	5.2µM*	x
COc1ccc(OC)c(NC(=O)CSc2nc3nc(C)cc(C)n3n2)c1	5%	5%	x	4%	u	u
CCN(CC(=O)N1CCCCCC1)S(=O)(=O)c1ccc(C)cc1	-2%	-4%	1%	13%	7.4µM*	-15%
CN(C(=O)c1c[nH]c(=O)cc1C(F)(F)F)c1ccc(Cl)c(Cl)c1	2%	0%	0%	-13%	-108%	12µM*
COc1ccc2[nH]c3c(c2c1)CCN1C(=O)N([C@@H](C)C(=O)NCc2ccc(C)cc2)C(=O)[C@]31C	-19%	5%	19%	u	u	u
CCOc1ccc(NC(=O)CSc2nc(NS(=O)(=O)c3ccc(C)cc3)cc(=O)[nH]2)cc1	-27%	-5%	0%	-1%	94%	-10%
Cc1ccccc1NC(=O)N1CCCC(c2nc(-c3ccc(C(C)C)cc3)no2)C1 (centres undefined)	-13%	-6%	u	13µM*	-8%	-15%
O=C(NCc1ccccc1)C(c1ccncc1)N(C(=O)c1ccccn1)c1ccccc1 (centres undefined)	32%	2%	1%	-2%	57%	17%
COc1ccc(N2CCN(c3nc(NC(C)(C)C)nc(N4CCCCC4)n3)CC2)cc1	u	-3%	-138%	u	x	1.9µM*
O=C(NCc1ccc(Cl)s1)c1cc(COc2c(F)cccc2F)on1	-7%	-1%	-2%	-2%	u	36%
Cc1sc(N2CCN(S(=O)(=O)c3ccc4c(c3)NC(=O)CO4)CC2)nc1-c1ccccc1	0%	-11%	15%	4%	9.3µM*	u
CCOc1cc(C(=O)N2CCC(CC3CC(c4ccc(Cl)cc4)=NO3)(C(=O)NCC3CCCCC3)CC2)cc(OCC)c1OCC (centres undefined)	-8%	1%	2%	u	0.23µM*	0.29µM*
O=C(Nc1cccc(Br)c1)c1ccccc1-c1ccccc1	-7%	-63%	-39%	-3%	u	-17%
COc1ccc(CCN(C)Cc2ccc(F)cc2F)cc1OC	-8%	3%	4%	-5%	28%	x
CCOc1ccc(-c2nnc(-c3ccc(OC)cc3)o2)cc1	-6%	0%	7%	1%	-11%	19%
CCOC(=O)c1nn(-c2ccccc2)c(C#N)c1NC(=O)c1nn(CC)cc1Br	-7%	x	-15%	u	-6%	u
CC1=C(C(=O)N(C(C)C)C(C)C)CC(CC(=O)NC(c2ccccc2)c2ccccc2)C(=O)N1Cc1ccc(F)cc1 (centres undefined)	-6%	x	x	x	x	x
COc1ccc(S(=O)(=O)N2CCC3(CC2)OCCN3S(=O)(=O)c2cccs2)cc1OC	-2%	-4%	x	u	9.3µM*	u
CC1CCCN(C(=O)COC(=O)c2ccc3[nH]c4c(c3c2)CCCC4)C1 (centres undefined)	-7%	-5%	x	u	16%	37%
COc1cccc(C(=O)NNC(=O)c2ccc(NS(=O)(=O)c3cccs3)cc2)c1OC	16%	-1%	x	-5%	2.1µM*	2.9µM*
COC(=O)c1ccc(CSc2nc3c(c(=O)n2-c2ccccc2)SCC3)o1	-14%	11%	8%	u	u	10µM*
O=C1CC(c2nc3ccccc3[nH]2)CN1c1cccc(C(F)(F)F)c1 (centres undefined)	-2%	2%	-25%	-27%	u	2%
NC(=O)N/N=C/c1ccccc1OCc1cccc2ccccc12	11%	-9%	9%	-12%	13µM*	18%
O=C(c1ccccc1Cc1ccccc1)N1CCN(S(=O)(=O)c2ccc(F)cc2)CC1	18%	-3%	x	36%	u	u
